Experimental data: PubChem BioAssay AID1159580 (chemical genetic matrix, 2015)
In all, about 5,500 compounds went through this assay and about 2,000 (36%) were called active. Not shown: some 18% with an inconclusive outcome. Cut-off read from the data, not from the text of the source: active = normalized growth mostly below about 0.91 (no sharp cut-off); inconclusive = no clear call, values can overlap the other calls; inactive = mostly above about 0.92. Some of the results follow.

Experiment: chemical genetic growth profiling, strain panel (AID 1159580);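 note: tested at 20 µM; growth read once vehicle control cultures reached saturation at 30 °C; 1 = growth at the plate median or of vehicle wells; lower values mean less growth of the strain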
Conditions: S. cerevisiae deletion strains, growth OD

Measured: normalized growth

COC(=O)C1C(O)CCC2CN3CCc4c([nH]c5ccccc45)C3CC21 (centres undefined)
inactive: locus YAL040C, strain CLN3, stronger effect = lower value 0.997 | locus YCL061C, strain MRC1 (second series), stronger effect = lower value 1.01 | locus YDR363W, strain ESC2, stronger effect = lower value 1 | locus YER002W, strain NOP16, stronger effect = lower value 1.01 | locus YGR078C, strain PAC10, stronger effect = lower value 1.01 | locus YGR229C, strain SMI1, stronger effect = lower value 1.04 | locus YMR307W, strain GAS1, stronger effect = lower value 1.01 | locus YNL153C, strain GIM3, stronger effect = lower value 0.981 | locus YNL175C, strain NOP13, stronger effect = lower value 1.02 | locus YNL197C, strain WHI3, stronger effect = lower value 0.995 | locus YNL224C, strain SQS1, stronger effect = lower value 1 | locus YNL322C, strain KRE1, stronger effect = lower value 1.03 | locus YOR083W, strain WHI5 (second series), stronger effect = lower value 1 | locus YPL241C, strain CIN2, stronger effect = lower value 1.01
